# In PubChem BioAssay (EPA / NIEHS):
# “And” between values parts separate entries of the source, which are not always exact repeats. Identical values can stand only once. Records with an inconclusive call do not appear. The source made the active and inactive calls. How the source made its calls: active means hit-call score of the fitted dose curve at least 0.9, where 1 is the maximum; inconclusive means response in the unintended direction; inactive means score below 0.9.
# Tested on: not listed separately
# Test: TOX21_p53_BLA_p2_viability: Viability Assessment in the Tox21 HCT-116 p53 Agonism Beta-lactamase Assay, Phase 2 (AID 2283591);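 further: compound exposure lasted 16 h at 37 °C; actives lower the ATP signal meaning cytotoxicity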
# Summary of the method: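 Cytotoxicity readout: CellTiter-Glo ATP luminescence, 30 min at room temperature, after the beta-lactamase read. Cells were HCT116 exposed 16 h at 37C to compounds pin-transferred at 217-fold dilution from DMSO stocks.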
Compound,outcome,AC50
[CH3][Sn]([Cl])([Cl])[Cl],inactive,–
Nc1ccccc1C(=O)OCCc1ccccc1,inactive,–
N#Cc1cccc(C#N)c1,inactive,–
Nc1cc(Cl)cc(Cl)c1,inactive,–
COC(C)(C)CCC[C@H](C)C/C=C/C(C)=C/C(=O)OC(C)C,inactive,–
BrCBr,inactive,–
CCc1cccc(C)c1N(C(=O)CCl)[C@@H](C)COC,inactive,–
O=S(=O)(c1ccccc1)c1ccccc1,inactive,–
CN(C)C(=O)C(c1ccccc1)c1ccccc1,inactive,–
C=CCc1ccc(OC(=O)Cc2ccccc2)c(OC)c1,inactive,–
O=P(O)(Oc1ccccc1)Oc1ccccc1,inactive,–
CC1CCCC1.[C-]#[O+].[C-]#[O+].[C-]#[O+].[Mn],inactive,–
O=C(O)COc1ccccc1,inactive,–
[Cl][Sb]([Cl])[Cl],inactive,–
Cc1ccc(N(SC(F)(Cl)Cl)S(=O)(=O)N(C)C)cc1,inactive,–
CC1(C)CC(=O)CC(C)(C)N1[O],inactive,–
O=[N+]([O-])c1cc(C(F)(F)F)c(Cl)c([N+](=O)[O-])c1Cl,–,35.2 µM (active)
C[C@]12CCC(=O)C(O)=C1CC[C@@H]1[C@@H]2CC[C@]2(C)C(=O)CC[C@@H]12,inactive,–
O=[N+]([O-])O.O=[N+]([O-])O.[Cd],–,59.2 µM (active)

# Target: Cellular tumor antigen p53 (Homo sapiens) (UniProt P04637)
# Sequence (P04637 whole entry, looked up): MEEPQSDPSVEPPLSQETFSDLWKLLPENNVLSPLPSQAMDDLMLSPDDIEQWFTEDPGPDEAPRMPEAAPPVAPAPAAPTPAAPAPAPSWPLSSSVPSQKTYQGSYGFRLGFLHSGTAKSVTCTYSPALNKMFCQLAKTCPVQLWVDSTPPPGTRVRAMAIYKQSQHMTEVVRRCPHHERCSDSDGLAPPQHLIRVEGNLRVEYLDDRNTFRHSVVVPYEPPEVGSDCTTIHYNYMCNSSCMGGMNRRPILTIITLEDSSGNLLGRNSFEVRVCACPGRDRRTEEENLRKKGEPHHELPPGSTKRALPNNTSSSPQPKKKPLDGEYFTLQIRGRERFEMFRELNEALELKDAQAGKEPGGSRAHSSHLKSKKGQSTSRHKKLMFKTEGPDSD
# Test: TOX21_p53_BLA_p2_ratio: Tox21 HCT-116 p53 Agonism Beta-lactamase Assay, Ratio, Phase 2 (AID 2283592)
# Summary of the method: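 DMSO-normalized, positive-direction endpoint derived from the 460 nm/530 nm FRET ratio in HCT116 p53 beta-lactamase reporter cells exposed 16 h at 37C and loaded with CCF4-AM for 2 h.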
Compound,outcome,AC50
C#CC1(O)CCCCC1,inactive,–
O=c1[nH]c(Cl)c(Cl)cc1Cl,inactive,–
Nc1ccccc1C(=O)OCCc1ccccc1,inactive,–
N#Cc1cccc(C#N)c1,inactive,–
O=C(O)CCCc1ccc(N(CCCl)CCCl)cc1,–,64.5 µM (active) and 68.4 µM (active) and 32.3 µM (active)
Nc1cc(Cl)cc(Cl)c1,inactive,–
COC(C)(C)CCC[C@H](C)C/C=C/C(C)=C/C(=O)OC(C)C,inactive,–
BrCBr,inactive,–
CCc1cccc(C)c1N(C(=O)CCl)[C@@H](C)COC,inactive,–
CC(Cc1ccc(C(C)(C)C)cc1)CN1C[C@@H](C)O[C@@H](C)C1 (some centres not stated),inactive,–
O=C(O)c1cc[c]([Hg][Cl])cc1,inactive,–
O=S(=O)(c1ccccc1)c1ccccc1,inactive,–
CN(C)C(=O)C(c1ccccc1)c1ccccc1,inactive,–
C=CCc1ccc(OC(=O)Cc2ccccc2)c(OC)c1,inactive,–
O=P(O)(Oc1ccccc1)Oc1ccccc1,inactive,–
CC1CCCC1.[C-]#[O+].[C-]#[O+].[C-]#[O+].[Mn],inactive,–
O=C(O)COc1ccccc1,inactive,–
Cc1ccc(N(SC(F)(Cl)Cl)S(=O)(=O)N(C)C)cc1,inactive,–
CC1(C)CC(=O)CC(C)(C)N1[O],inactive,–
O=CNC(N1CCN(C(NC=O)C(Cl)(Cl)Cl)CC1)C(Cl)(Cl)Cl (configuration not stated),inactive,–
Oc1cc(Cl)ccc1Cl,inactive,–
O=[N+]([O-])c1cc(C(F)(F)F)c(Cl)c([N+](=O)[O-])c1Cl,–,13.3 µM (active)
C[C@]12CCC(=O)C(O)=C1CC[C@@H]1[C@@H]2CC[C@]2(C)C(=O)CC[C@@H]12,inactive,–
